KinaseGlo FLuc = Kinase-Glo luciferase inhibition (counter-screen); Kinase-Glo luciferase, ATP luminescence, 8 min; Q27757; Potency, µM (doses to about 38.3 µM), for the others: at the highest dose activity change, negative = inhibition, actives largely listed as inhibitors; hit rate 0.28% among 200,000; further: on the % scale 0 is the no-effect control and ±100 the full control effect; nearly all actives have a fitted effect of over 60% in size
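Light output from Kinase-Glo luciferase with luciferin and 10 uM ATP in 50 mM imidazole pH 7.2, KCl, MgCl2, Tween 20, BSA; compound pin-delivered, 8-min ambient incubation, then luminescence read.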
FLuc modulator = inhibits or activates purified firefly luciferase, miR-21 counter-screen; P08659; purified FLuc, Km substrates, luminescence inhibition; Potency, µM (doses to about 57.5 µM), for inactives: top-dose activity change, negative = inhibition, hits mostly inhibitors; hit rate 6.9% among 360,000; AID 588342;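 further: plate controls were vehicle for no effect and reference inhibitor for full effect; nearly all actives have a fitted effect of over 55% in size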
Target sequence (P08659 whole entry, looked up): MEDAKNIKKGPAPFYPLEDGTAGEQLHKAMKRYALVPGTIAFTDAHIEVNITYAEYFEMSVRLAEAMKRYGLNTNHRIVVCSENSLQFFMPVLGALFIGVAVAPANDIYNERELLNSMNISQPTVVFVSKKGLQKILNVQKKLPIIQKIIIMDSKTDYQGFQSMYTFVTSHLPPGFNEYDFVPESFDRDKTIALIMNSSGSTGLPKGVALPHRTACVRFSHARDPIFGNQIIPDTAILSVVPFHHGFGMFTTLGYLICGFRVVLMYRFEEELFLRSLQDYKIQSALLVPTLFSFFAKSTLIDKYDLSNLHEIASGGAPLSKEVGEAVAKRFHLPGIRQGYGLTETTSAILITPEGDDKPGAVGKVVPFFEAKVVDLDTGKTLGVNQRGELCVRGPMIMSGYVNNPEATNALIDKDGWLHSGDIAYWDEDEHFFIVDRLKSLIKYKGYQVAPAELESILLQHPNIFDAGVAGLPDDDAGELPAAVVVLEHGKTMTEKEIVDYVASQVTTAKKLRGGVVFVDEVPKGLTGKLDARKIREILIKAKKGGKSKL
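Purified P. pyralis luciferase (10nM final) with 10uM D-luciferin and 10uM ATP (Km levels) in 50mM Tris acetate pH 7.5, 10mM Mg acetate, 0.01% Tween-20, 0.05% BSA; qHTS 6-point titration, ~60 µM downward; luminescence read.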
NPC1 prom act = activators of NPC1 promoter | Huh7 NPC1 promoter luciferase reporter, 24 h | Potency, µM (series often up to 9.22 µM), without a hit: top-dose activation, most hits filed as activators | hit rate 2.4% among 320,000 | AID 485313; further: % of control where 0% means no effect; nearly all actives have a fitted effect of over 60% in size
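Luciferase expression driven by the NPC1 promoter was measured in stably transfected Huh7 cells after a 24 h compound incubation, using a luciferase reagent and a luminescence read.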
Rab9 prom act = activates the Rab9 promoter | Huh7 Rab9 promoter-luciferase reporter, luminescence, 24 h | Potency, µM (series often up to 9.22 µM), for inactives: at the highest dose activation, negative = inhibition, actives largely listed as activators | AID 485297 | hit rate 2.8% among 320,000; further: % of control where 0% means no effect; nearly all actives have a fitted effect of over 60% in size
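Cell-based reporter: Huh7 stable for Rab9 promoter-driven luciferase, plated in reduced-serum medium with 10% FBS at 1500 cells/well, compound-treated 24 h at 37 °C, luminescence read after 10 min reagent.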
ELG1 genotoxic = genotoxicity induction in ELG1-luciferase HEK293T cells; HEK293T ELG1-luciferase reporter, luminescence, 16 h; Potency, µM (top dose mostly 46 µM), for the others: at the top dose activity change, positive = activation, hits mostly activators; hit rate 1.3% among 330,000; further: % of control where 0% means no effect; nearly all actives have a fitted effect of over 60% in size
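Screening used a luciferase reporter fused to human ELG1 in HEK293T cells. Luminescence was read on a CCD plate imager after 16 hr exposure and 30 min ONE-Glo incubation.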
SMN2 splice enh = increases expression of the SMN2 splice variant; HEK293 SMN2-luciferase splicing reporter, luminescence, 30-36 h; Potency, µM (highest dose often 46.1 µM), inactives show at the top dose activity change, positive = activation, most hits filed as activators; hit rate 2.8% among 210,000; AID 1458; further: % of control where 0% means no effect; nearly all actives have a fitted effect of over 55% in size
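HEK293 cells carry an SMN2 […]–luciferase reporter in which exon 7 inclusion puts luciferase in frame. Cells were plated 10-12 h before compound addition, then incubated 30-36 h at 37C. ONE-Glo luminescence was read; sodium butyrate at 4.5 mM final served as control.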
The depositor's hits bear a star; ? = inconclusive; nt = not tested or not shown; ! = not confirmed by another sample; [ ] = another dose, or the depositor's remark. This is a sample that favours compounds with a hit; in the whole collection about 7.5% have one here. The call rests on the fitted dose curve; in most records, active means well fitted curve in the direction sought with a large enough effect; inconclusive means small, poorly fitted or top-dose-only effect, or another doubt; inactive means no such curve, though single readings can be large; an effect the other way counts as inactive or inconclusive. Potency means the concentration at half of the fitted maximal effect.

SMILES	KinaseGlo FLuc	FLuc modulator	NPC1 prom act	Rab9 prom act	ELG1 genotoxic	SMN2 splice enh
COc1ccc(-c2cc(=O)c3cc(OC)ccc3[nH]2)cc1	?	3.38µM*	3.55µM*	1.41µM*	9.2µM*	2.51µM*
O=S(=O)(NNc1ccc(F)cc1F)c1cccc(Cl)c1	nt	0.3%	0.1%	-2.2%	7.9%	nt
CC1CCN(C2=NC(=O)/C(=C/c3ccccc3F)S2)CC1	nt	3.38µM*	?	14.8%	9.2µM*	nt
Cn1nnc2c(NCCc3ccccc3)ncnc21	nt	-0.1%	nt	nt	nt	nt
COC(=O)c1ccc2c(=O)n(CCCCCC(=O)N3CCN(c4ccc(OC)cc4)CC3)c(=O)[nH]c2c1	nt	0.3%	nt	nt	nt	nt
CCOC(=O)N1CCN(CC(=O)Nc2nc3ccc(OC)cc3s2)CC1	nt	-9.6%	-0.7%	2.0%	-3.9%	nt
COc1cccc(-c2csc(NC(=O)Oc3ccccc3)n2)c1	-9.0%	12µM*	24.7%	0.9%	21.3%	-6.5%
COc1ccc(F)cc1C(=O)C1CCCN(C(=O)c2ccccc2N(C)C)C1 (stereo not drawn)	nt	-1.2%	1.5%	1.1%	-4.4%	nt
COc1ccccc1C(=O)Nc1nc(-c2ccccc2)ns1	nt	?	nt	nt	nt	9.0%
O=C(O)c1cccc(N2C(=O)c3ccc(Oc4ccc(Cl)cc4)cc3C2=O)c1	nt	7.57µM*	-3.7%	5.0%	-0.4%	nt
CCOc1ccccc1CNC(=O)CCC(=O)N1Cc2ccccc2Oc2ncccc21	nt	-0.9%	-4.3%	-6.8%	-0.9%	nt
NS(=O)(=O)c1ccc(NC(=O)/C=C/c2cccs2)cc1	nt	-0.4%	12.6%	0.9%	10.2%	nt
CCOc1ccc(C2=CC(=O)C[C@H](c3ccc(OC)cc3)C2)cc1	nt	-26.6%	15.8%	4.2%	3.5%	nt
COc1ccccc1-c1ccc(SCc2ccccc2F)nn1	1.7%	13.5µM*	27.3%	?	18.2%	27.6%
Cc1ccc(C(=O)CC(=O)COc2ccc(Cl)cc2C)cc1	-0.7%	-5.9%	0.1%	0.4%	-4.8%	6.5%
COc1cccc(C2CC(=O)Nc3c2c(=O)nc2c(C)cccn32)c1 (stereo not drawn)	nt	1.5%	nt	nt	nt	4.5%
Oc1ccc2c(c1)oc1cc(O)ccc12	1.6%	19µM*	-1.5%	0.1%	10.9%	?
COc1ccc(C(=O)Nc2nnc(S(=O)(=O)N3CCC(C)CC3)s2)cc1OC	nt	3.38µM*!	-1.0%	-1.5%	-0.9%	nt
CN(C)C1(CNC(=O)C2CCC(=O)N(CCc3ccc(Cl)cc3)C2)CCCCC1 (stereo not drawn)	nt	3.5%	0.1%	-3.2%	-0.9%	nt
COc1ccc(C(=O)Nc2cc(OC)cc(OC)c2)cc1	-29.7%	4.78µM*	2µM*	1.78µM*	?	25.1µM*
C(=N\N1CCN(c2ccccn2)CC1)/c1cccc2ccccc12	nt	16.9µM*	2.3%	1.5%	-2.6%	nt
NS(=O)(=O)c1cc2c(cc1Cl)N[C@H](Cc1ccccc1)NS2(=O)=O	-4.9%[7.66 µM]	nt	nt	nt	nt	-5.9%[9.22 µM]
Cn1c(-c2ccccc2)cc2c3no[n+]([O-])c3ccc21	3.6%	13.5µM*	?	-27.7%	4.8%	-79.9%
CCN(CC)c1ccc(C(=S)NC2CCCCC2)cc1	-2.3%	15.1µM*	11.0%	14.8%	?	?
O=C1NC(=O)/C(=C\c2ccc(Oc3cnccn3)cc2)S1	0.4%	13.5µM*	?	2.82µM*	?	?
CC(C)(C)c1ccc(/C=N/NC(=O)c2ccccn2)cc1	-15.0%	0.379µM*	0.316µM*	0.891µM*	?	nt
O=C(N/N=C/c1ccc(O)c(O)c1)c1cc(-c2ccccc2)nc2ccccc12	nt	15.1µM*	-7.7%	0.4%	2.7%	nt
